DAX1 inh-1 = DAX1 (NR0B1) inhibitors, primary screen, cell-based, HEK293, Gal4-DAX1, luciferase luminescence; HEK293 Gal4-DAX1 luciferase reporter; inhibition, % at 6.75 µM; 0.99% of 340,000 active; AID 504766, 2011;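 active = inhibition above the mean over all tested compounds plus 3 SD, cut at about 4.2% in these data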;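 note: inhibition shows as a rise in luminescence from relieved DAX1 repression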
Target sequence (P51843 207-470 limits assumed): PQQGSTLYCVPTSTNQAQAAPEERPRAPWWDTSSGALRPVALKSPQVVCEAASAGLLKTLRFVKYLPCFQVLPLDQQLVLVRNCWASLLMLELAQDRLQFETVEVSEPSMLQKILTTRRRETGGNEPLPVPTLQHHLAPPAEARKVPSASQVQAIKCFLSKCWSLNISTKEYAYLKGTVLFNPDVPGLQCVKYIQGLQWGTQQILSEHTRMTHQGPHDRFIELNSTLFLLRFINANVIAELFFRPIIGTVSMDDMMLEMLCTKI
DAX1 inh-2 = DAX1 (NR0B1) inhibitors on StAR promoter, primary screen, cell-based, luminescence, SF-1 (NR5A1), full-length DAX-1. HEK293T StAR-luciferase reporter, SF-1/DAX-1 repression relief. inhibition, % at 6.8 µM. 1.1% of 370,000 active. AID 652010, 2013;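 active = inhibition above the mean over all tested compounds plus 3 SD, cut at about 3.6% in these data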;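 note: higher inhibition means more luminescence from relief of DAX-1 repression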
hcDAF12 agonist = H. contortus DAF-12 nuclear receptor activators, primary screen, cell-based, luminescence, HEK293, lit1-tk-luc reporter. AID 652067, 2013. HEK293 hcDAF-12 lit1-tk-luc reporter; 0% DMSO, 100% Δ7-dafachronic acid. activation, % at 6.8 µM. 1.4% of 370,000 active;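 active = activation above the mean of all tested compounds plus 3 SD, cut at about 5.5% in these data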
ssDAF-12 act = S. stercoralis DAF-12 nuclear receptor activators, primary screen, cell-based, luminescence, HEK293, GRIP1 co-expression, lit1-tk-luc; HEK293 ssDAF-12/GRIP1 lit1-tk-luc reporter; % of 3 µM dafachronic acid response; AID 652126, 2013; activation, % at 6.8 µM; 1% of 370,000 active;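 active = activation above the mean over all tested compounds plus 3 SD, cut at about 0.9% in these data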
hgDAF12 agonist = H. glycines DAF-12 receptor agonists, primary screen, cell-based, luminescence, HEK293, GAL4 fusion, UAS-luciferase | Nuclear hormone receptor DAF-12 (Heterodera glycines), GAL4 fusion | HEK293 GAL4-hgDAF12 UAS-luciferase reporter, agonist luminescence; normalized to butyrate control | activation, % at 6.8 µM | 1.8% of 370,000 active | AID 687014, 2013;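 active = activation above a cutoff set at the mean of all screened compounds plus 3 SD, cut at about 10% in these data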
LXR ag = LXR agonists, Gal4 luciferase reporter, confirmation, counter-screen for hcDAF-12 agonist project, cell-based, luminescence, HEK293, H. contortus campaign; HEK293 Gal4-LXR tk-luc reporter, 24 h; normalized: DMSO 0%, positive control 100%; AID 743027, 2013; shares compounds with hcDAF12 agonist; activation, % at 6.8 µM; 3,400 tested, under 10 active;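 active = mean percent activation of the reporter above a cutoff set as the average over tested compounds plus their standard deviation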
hcDAF12 ag = H. contortus DAF-12 receptor agonists, confirmation, cell-based, luminescence, HEK293, lit1-tk-luc, triplicate; shares compounds with hcDAF12 agonist; HEK293 hcDAF-12 lit1-tk-luc reporter; % of Δ7-dafachronic acid response; activation, % at 6.8 µM; 61% of 3,400 active; AID 743032, 2013;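 active = mean activation across triplicate tests above the threshold derived from the earlier primary screen, cut at about 5.5% in these data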
Of the large screens only hits and unclear results are named; the others gave an inactive call (follow-up assays come after a bar, where shown). An excerpt weighted towards active compounds, which were near 4.1% of everything screened.

COc1ccc(CNCc2cc3c(cc2[N+](=O)[O-])OCO3)cc1	hcDAF12 agonist 9.4 | LXR ag inactive | hcDAF12 ag inactive
Cc1ccc(C(=O)COC(=O)c2cccs2)cc1	DAX1 inh-2 4.5, hcDAF12 agonist 7.0 | LXR ag inactive | hcDAF12 ag inactive
O=C(OCc1cn(Cc2ccc(F)cc2F)nn1)N1CCCC1	none (no result: DAX1 inh-1)
O=[N+]([O-])c1cc2c(ccc3occc32)o1	none (no result: DAX1 inh-1)
CCCCOC(=O)Nc1ccc(N(C)C)cc1	DAX1 inh-2 4.4, hcDAF12 agonist 7.2, hgDAF12 agonist 11 | LXR ag inactive | hcDAF12 ag 5.8
COC(=O)CCC[C@H](C)[C@@H](NS(=O)(=O)c1ccc(C)cc1)C(C)(C)C	none (no result: DAX1 inh-1)
COc1ccccc1C1CC(c2cccs2)=NN1C(=O)CCC(=O)O (stereo not given)	hcDAF12 agonist 7.0 | LXR ag inactive | hcDAF12 ag inactive
Cc1cc(-c2ccc3c(c2)COc2c4ccccc4nn2-3)on1	DAX1 inh-1 4.8, DAX1 inh-2 4.5, hcDAF12 agonist 9.0 | LXR ag inactive | hcDAF12 ag 10
Cc1ccc(Nc2nnc(SC/C(O)=C(\C#N)c3nc4ccccc4[nH]3)s2)c(C)c1	hcDAF12 agonist 9.4 | LXR ag inactive | hcDAF12 ag inactive
Cc1c(C(=O)NC2CCN(Cc3ccccc3)C2)oc2c(Cl)cccc12 (stereo not given)	hcDAF12 agonist 7.0 | LXR ag inactive | hcDAF12 ag inactive
CC(=O)Oc1ccc(/C=C2/CCc3ccccc3C2=O)cc1	hcDAF12 agonist 7.3 | LXR ag inactive | hcDAF12 ag inactive
O=C(c1ccco1)N1CCC(Oc2cccnc2)CC1	none (no result: DAX1 inh-1)
N#C/C(=C(/O)CN1CCCC1)c1nc(-c2ccccc2)cs1	DAX1 inh-1 5.3, hcDAF12 agonist 8.8, hgDAF12 agonist 12 | LXR ag inactive | hcDAF12 ag inactive
CCCC(=O)NCc1nc2ccccc2n1C	none
Clc1ccccc1-c1ccc(/C=N/Nc2nncc(-c3ccccc3)n2)o1	hcDAF12 agonist 10 | LXR ag inactive | hcDAF12 ag inactive
CCCSc1nnc(-c2ccccc2N)c(=O)[nH]1	hcDAF12 agonist 7.1 | LXR ag inactive | hcDAF12 ag 7.2
CN(c1ccccc1)S(=O)(=O)c1ccc(C(=O)Nc2nnc(C3CC3)o2)cc1	hcDAF12 agonist 7.2 | LXR ag inactive | hcDAF12 ag inactive
Cn1c(CNc2ccccc2O)nc2ccccc21	hcDAF12 agonist 8.4, ssDAF-12 act 3.0 | LXR ag inactive | hcDAF12 ag 9.0
CCCCOC(=O)Nc1ccc(C(C)C)cc1	none
COc1ccc(N=C2C(=Nc3ccc(OC)cc3)N(c3ccc(OC)cc3)C(=S)N2C(=O)c2ccc(OC)cc2)cc1	none
Cc1ccc(S(=O)(=O)NC(=O)Nc2cccc([N+](=O)[O-])c2)cc1	none
COc1cc(C2=NOC(C(=O)NCc3ccco3)C2)cc(OC)c1OC (stereo not given)	none
N#C/C(=C/c1ccc(N2CCCCC2)cc1)c1cccc(F)c1	hcDAF12 agonist 8.8 | LXR ag inactive | hcDAF12 ag inactive
CC(=O)Nc1ccc(N/C=C/C(=O)c2ccc(Cl)cc2)cc1	none
C=CC(=O)NC1CCCCN(C(C)C)C1=O (stereo not given)	none (no result: DAX1 inh-1)
O=C(CCc1ccccc1)N[C@H]1[C@H](OC(=O)c2cnccn2)CCC[C@@]12C(=O)N(Cc1ccccc1)c1ccccc12	none (no result: DAX1 inh-1)
COC(=O)C1=C(C)N(Cc2ccc(C(F)(F)F)cc2)C(=NCc2ccccc2)NC1c1cccc(Cl)c1 (stereo not given)	none (no result: DAX1 inh-1)
Cc1cc2nc(C(C)(C)C)c(Cc3cccc(Cl)c3)n2c(C)c1Br	none (no result: DAX1 inh-1)
C[C@@H]1OC(C2CCCCC2)N(C)[C@H]2C[C@H]3c4[nH]c5c(-c6ccccc6)cccc5c4CCN3C(=O)[C@@H]12 (stereo not given in full)	none (no result: DAX1 inh-1)
COc1ccc(-c2nc3n(c2C)Cc2ccccc2-3)cc1	hcDAF12 agonist 9.9, ssDAF-12 act 2.2, hgDAF12 agonist 12 | LXR ag inactive | hcDAF12 ag 7.5
COc1ccc(Cl)cc1NC(=O)c1[nH]nc(OC)c1[N+](=O)[O-]	hcDAF12 agonist 6.7 | LXR ag inactive | hcDAF12 ag inactive
O=C(C1CCCCC1C(=O)N1CCCCC1)N1CCCCC1 (stereo not given)	none
Cc1cccnc1Nc1nc(-c2ccccc2)cs1	DAX1 inh-2 3.7, hcDAF12 agonist 14, ssDAF-12 act 1.7, hgDAF12 agonist 13 | LXR ag inactive | hcDAF12 ag 14
Cc1ccc(OCc2cc(C(=O)N(C)CCc3ccccn3)no2)cc1C	hcDAF12 agonist 7.3 | LXR ag inactive | hcDAF12 ag inactive
COC(=O)[C@@]12CCCCC=C1N(CCc1ccc(Cl)cc1)C(=O)[C@H]2CC(=O)NCC12CC3CC(CC(C3)C1)C2	none (no result: DAX1 inh-1)
O=C(O)c1ccccc1-c1ccccc1C(=O)Nc1ccc2c(c1)CCC2	none
O=[N+]([O-])c1cccc2ccc(/C=C/c3ccc(F)cc3)nc12	hcDAF12 agonist 8.5, hgDAF12 agonist 14 | LXR ag inactive | hcDAF12 ag 6.0
CCCCNc1nnc(SCC(=O)c2c[nH]c3ccccc23)s1	hcDAF12 agonist 12 | LXR ag inactive | hcDAF12 ag inactive
O=C1Nc2ccccc2/C1=C/c1cnc(-c2ccccc2)[nH]1	DAX1 inh-1 4.7, hcDAF12 agonist 9.7, ssDAF-12 act 1.2 | LXR ag inactive | hcDAF12 ag 9.8
Clc1ccc(/C=N/NC2=Nc3cccc4cccc2c34)cc1	hcDAF12 agonist 6.7 | LXR ag inactive | hcDAF12 ag 10
O=C(OC12CCCN(C1)/C(=C/c1cccnc1)C2)c1cccc(F)c1 (stereo not given)	none (no result: DAX1 inh-1)
O=C(N[C@H](C(=O)N1CCC[C@H]1C(=O)NCCc1ccccc1Cl)c1ccccc1)c1cccs1	none (no result: DAX1 inh-1)
O=S(=O)(O)c1ccc(N2N=C(c3ccccc3)CC2c2ccccc2)cc1 (stereo not given)	hcDAF12 agonist 7.4 | LXR ag inactive | hcDAF12 ag inactive
c1ccc(-c2cc3cc4c(cc3cn2)OCO4)cc1	hcDAF12 agonist 8.1, ssDAF-12 act 1.4, hgDAF12 agonist 13 | LXR ag inactive | hcDAF12 ag 8.5

Screening results: PubChem, The Scripps Research Institute Molecular Screening Center
